In PubChem BioAssay AID1224921 (Broad Institute, 2016):
Hit rate of the full screen: of about 1,400 compounds, about 350 (25%) were called active. About 2% were inconclusive and are not listed. How the calls were made is not given here. These entries were drawn from the full list. Entries with a potency or affinity are not part of this list.

Assay: C. difficile growth inhibition, confirmation, 4-point retest (AID 1224921);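 further: plate controls were DMSO wells for no effect and levofloxacin 16 µg/mL wells for full effect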
Conditions: Clostridioides difficile clinical isolate growth, OD600, 24 h, active compounds read low; at 30 µM unless noted

Max activity, inactive:
C[C@@H]1CN([C@H](C)CO)C(=O)c2ccccc2-c2ccccc2CO[C@@H]1CN(C)S(=O)(=O)c1ccsc1 12% [at 1.95 µM], COc1ccc(S(=O)(=O)Nc2ccc3c(c2)CC(=O)N([C@@H](C)CO)C[C@@H](C)[C@H](CN(C)CC2CCCCC2)O3)cc1 25.5%, COc1ccccc1S(=O)(=O)N[C@@H]1C=C[C@H](CC(=O)N2CCCCC2)O[C@@H]1CO -6.91% [at 0.5 µM], C[C@@H]1CN([C@@H](C)CO)C(=O)c2cccc(NC(=O)Nc3ccc(C(F)(F)F)cc3)c2O[C@H]1CN(C)S(=O)(=O)c1ccc(Cl)cc1 49.8%, C[C@H]1CCCCO[C@H](CN(C)S(=O)(=O)c2cn(C)cn2)[C@@H](C)CN([C@@H](C)CO)C(=O)c2cc(NC(=O)CCCN(C)C)ccc2O1 5.89% [at 8 µM], C[C@H](CO)N1C[C@H](C)[C@@H](CN(C)S(=O)(=O)c2cn(C)cn2)OCCCC[C@H](C)Oc2ccc(NC(=O)Nc3cccc4ccccc34)cc2C1=O 18.8%, C[C@@H]1CN([C@H](C)CO)C(=O)c2cccc(NC(=O)Nc3ccc(C(F)(F)F)cc3)c2O[C@H]1CN(C)S(=O)(=O)c1ccc(Cl)cc1 33.1%, CC(C)NC(=O)Nc1ccc2c(c1)CC(=O)N([C@H](C)CO)C[C@@H](C)[C@@H](CN(C)Cc1ccc(-c3ccccc3)cc1)O2 54.7%, C[C@@H]1CN([C@H](C)CO)S(=O)(=O)c2ccc(C3=CCCCC3)cc2O[C@H]1CN(C)Cc1cccnc1 53.5%, CC(C)C#Cc1ccc2c(c1)O[C@@H](CN(C)Cc1ccncc1)[C@@H](C)CN([C@H](C)CO)S2(=O)=O 30.4%, COc1ccc(NC(=O)O[C@H]2[C@H](OC(=O)Nc3ccccc3)[C@H](OC(=O)Nc3ccccc3)[C@@H](OC)O[C@@H]2CO)cc1 32.3%, C[C@H](NC(=O)N(C)C[C@@H]1OCc2ccccc2-c2c(n(C)c3ccccc23)C(=O)N([C@H](C)CO)C[C@H]1C)c1ccccc1 18.8%, CC(=O)N(C)C[C@H]1Oc2ncc(-c3ccc(C(=O)N(C)C)cc3)cc2C(=O)N([C@H](C)CO)C[C@H]1C -8.17%, COCC(=O)Nc1ccc2c(c1)C(=O)N(C)C[C@@H](OC)[C@H](C)CN[C@H](C)CO2 -10.3% [at 1.95 µM], CO[C@@H]1CN(C)C(=O)c2ccc(NC(=O)Nc3ccc4c(c3)OCO4)cc2OC[C@@H](C)NC[C@@H]1C 10.6%, COc1ccc(CN(C)C[C@H]2OCCCC[C@@H](C)Oc3ccc(NC(=O)Nc4ccc5c(c4)OCO5)cc3C(=O)N([C@@H](C)CO)C[C@@H]2C)cc1 44.6%, C[C@@H]1CN([C@@H](C)CO)C(=O)c2ccccc2-c2ccccc2CO[C@H]1CN(C)S(=O)(=O)c1ccsc1 36%, C[C@@H](C(=O)N(C)C[C@H]1OCc2ccccc2-c2ccccc2C(=O)N([C@@H](C)CO)C[C@@H]1C)c1ccccc1 -9.53% [at 8 µM], C[C@@H]1CCCCO[C@H](CN(C)S(=O)(=O)c2ccc(Cl)cc2)[C@H](C)CN([C@@H](C)CO)C(=O)c2cc(N(C)C)ccc2O1 25.4%, O=C(N[C@H]1C=C[C@@H](CC(=O)N2CCOCC2)O[C@H]1CO)c1cccc(F)c1 9.04%, C[C@@H]1CN([C@H](C)CO)C(=O)c2cc(C#C[C@@H](C)O)cnc2O[C@@H]1CN(C)Cc1ccc(-c2ccccc2)cc1 -9.01% [at 1.95 µM], C[C@@H]1CCCCO[C@@H](CN(C)CC2CC2)[C@H](C)CN([C@H](C)CO)C(=O)c2cc(NC(=O)Nc3cccc4ccccc34)ccc2O1 12.9%, COCC(=O)Nc1ccc2c(c1)C(=O)N(C)C[C@@H](OC)[C@H](C)CN(C(=O)CN1CCOCC1)[C@H](C)CO2 -15.1% [at 2.1 µM], C[C@H]1CN([C@@H](C)CO)C(=O)c2cc(NC(=O)CCC(F)(F)F)ccc2O[C@H]1CN(C)Cc1ccc(-c2ccccc2)cc1 46.6%, CO[C@H]1CN(C)C(=O)c2cc(NC(=O)Nc3cccc(F)c3)ccc2OC[C@H](C)N(C)C[C@H]1C -7.19% [at 0.5 µM], COc1ccc([Si](C)(C)[C@H]2[C@H](CCO)O[C@@]3(C(=O)N(C)c4ccccc43)[C@@H]2C)cc1 12.6% [at 8 µM], CCCC#Cc1ccc2c(c1)O[C@@H](CN(C)Cc1ccncc1)[C@H](C)CN([C@H](C)CO)S2(=O)=O 15.9%, COc1cccc(S(=O)(=O)Nc2ccc3c(c2)[C@H]2C[C@@H](CC(=O)NC4CCCCC4)O[C@@H](CO)[C@H]2O3)c1 -11.1% [at 1.95 µM], O=C(C[C@H]1C[C@H]2c3cc(NC(=O)Nc4ccc(C(F)(F)F)cc4)ccc3O[C@H]2[C@@H](CO)O1)NC1CCCCC1 -14.7% [at 1.95 µM], COc1ccc(S(=O)(=O)N(C)C[C@@H]2Oc3ccc(NC(=O)CCCN(C)C)cc3CC(=O)N([C@@H](C)CO)C[C@H]2C)cc1 -7.02% [at 1.95 µM], CO[C@@H]1CN(C)C(=O)c2ccc(NC(=O)Nc3ccc4c(c3)OCO4)cc2OC[C@H](C)NC[C@H]1C -8.6% [at 0.5 µM], CO[C@@H]1CN(C)C(=O)c2cc(NC(=O)Nc3ccc(F)cc3)ccc2OC[C@H](C)NC[C@H]1C -13.4% [at 1.95 µM], CO[C@H]1CN(C)C(=O)c2cc(NC(=O)Nc3ccc(F)cc3)ccc2OC[C@@H](C)NC[C@@H]1C -7.9% [at 0.5 µM], CO[C@H]1CN(C)C(=O)c2cc(NC(=O)Nc3ccc(F)cc3)ccc2OC[C@H](C)NC[C@@H]1C -22.1%, CCC(=O)Nc1ccc2c(c1)C(=O)N(C)C[C@@H](OC)[C@@H](C)CN[C@@H](C)CO2 6.81% [at 0.5 µM]
